mIDH1 inhibitor: blocks human mutant IDH1 R132H enzyme; O75874; IDH1-R132H enzyme, NADPH consumption, diaphorase/resazurin fluorescence; Potency, µM (doses to about 76.6 µM), for the others: at the highest dose activity change, negative = inhibition, actives largely listed as inhibitors; 0.093% of 390,000 active; further: on the % scale 0 is the no-effect control and ±100 the full control effect; nearly all actives have a fitted effect of over 65% in size
Target sequence (O75874 whole entry R132H, stated change not applied): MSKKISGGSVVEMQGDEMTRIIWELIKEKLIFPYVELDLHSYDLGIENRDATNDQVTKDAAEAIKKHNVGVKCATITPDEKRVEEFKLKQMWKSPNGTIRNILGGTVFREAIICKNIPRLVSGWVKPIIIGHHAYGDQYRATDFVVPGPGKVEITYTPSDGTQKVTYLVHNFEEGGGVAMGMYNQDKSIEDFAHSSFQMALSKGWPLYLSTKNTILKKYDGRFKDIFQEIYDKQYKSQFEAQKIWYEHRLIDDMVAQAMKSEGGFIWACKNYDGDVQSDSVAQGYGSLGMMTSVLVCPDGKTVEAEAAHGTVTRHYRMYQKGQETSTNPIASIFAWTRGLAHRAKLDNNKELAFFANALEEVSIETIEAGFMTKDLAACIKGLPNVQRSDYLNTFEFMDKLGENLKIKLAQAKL
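IDH1-R132H (0.5 ug/mL dispensed) in pH 7.5 Tris buffer was preincubated 30 min with compound, then given a substrate mix of 0.016 mM NADPH and 2 mM alpha-KG for 80 min at room temperature; remaining NADPH was read by diaphorase/resazurin fluorescence.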
TrxR1 substrate: rat thioredoxin reductase 1 substrate activity. O89049. purified TrxR1 substrate turnover, NADPH consumption readout. Potency, µM (series often up to 114 µM), for inactives: at the top dose activity change, negative = substrate turnover. 0.01% of 390,000 active. AID 588456; further: on the % scale 0 is the no-effect control and ±100 the full control effect; nearly all actives have a fitted effect of over 50% in size
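Rat TrxR1, dispensed at 90 nM, was prereduced with 400 uM NADPH (final) for 5 min at ~22 deg C, then incubated with compound 15 min before 400 uM selenite. A first-read NADPH fluorescence drop versus no-compound background flagged substrates.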
A549 tox: counter-screen for Nrf2 inhibitors: cytotoxicity in A549 cells | A549 ARE-Fluc cells, CellTiter-Fluor viability, 18-24 h | Potency, µM (titrated, usually from 46 µM), without a hit: at the top dose activity change, negative = cytotoxicity, actives largely listed as inhibitors | 0.16% of 390,000 active; further: on the % scale 0 is the no-effect control and ±100 the full control effect
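A549 ARE_Fluc cells in 5% FBS OPTI-MEM were exposed to compounds in concentration-response for 18-24 h at 37 deg C. Viability was read by CellTiter-Fluor fluorescence (Ex 405/Em 525) after 30 min, before the luciferase read.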
TrxR1 inh: rat TrxR1 inhibition. AID 588453. recombinant rTrxR1, NADPH fluorescence consumption, selenite substrate. 1% of 390,000 active. Potency, µM (titrated, usually from 114 µM), inactives show at the highest dose activity change, negative = inhibition, most hits filed as inhibitors. O89049; further: on the % scale 0 is the no-effect control and ±100 the full control effect; nearly all actives have a fitted effect of over 65% in size
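Rat TrxR1 (90 nM in the dispensed reagent) was pre-reduced with 400 uM NADPH for 5 min at room temperature, then incubated with compound for 15 min. After 400 uM selenite was added, NADPH fluorescence (Ex 340/Em 450 nm) was followed for 8 min.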
Mito fusion yeast: mitochondrial division inhibition or fusion activation; 0.23% of 320,000 active; S. cerevisiae fusion-defective mutant growth rescue, CellTiterGlo 48 h; Potency, µM (doses to about 46.1 µM), inactives show at the highest dose growth rescue (activation), usual class: activators; AID 485298; further: % of control where 0% means no effect; nearly all actives have a fitted effect of over 45% in size
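Luminescent cell viability in 1536-well qHTS format served as the measure of rescued growth in ts fusion-mutant S. cerevisiae cultured on non-fermentable YPEG for 48 hours at 37C.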
Nrf2 inh: Nrf2 pathway inhibition. A549 ARE-Fluc reporter, luciferase luminescence, 18-24 h. Potency, µM (titrated, usually from 46 µM), for the others: top-dose activity change, negative = inhibition, actives largely listed as inhibitors. 2.1% of 360,000 active. AID 504444; further: on the % scale 0 is the no-effect control and ±100 the full control effect; nearly all actives have a fitted effect of over 60% in size
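A549 ARE_Fluc cells, 5000/well, 5% FBS OPTI-MEM; compounds in dose-response, 18-24 h at 37 °C/5% CO2; CellTiter-Fluor viability read (Ex 405/Em 525), then BugLite luciferase luminescence = Nrf2 activity.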
Starred values were filed as active, the others as inactive; ? = inconclusive; nt = not tested or not shown; [ ] = remark or other dose. Shown are actives, neighbours in structure and some others; about 3.1% of the full set was active somewhere. The call rests on the fitted dose curve; in most records, active means well fitted curve in the direction sought with a large enough effect; inconclusive means small, poorly fitted or top-dose-only effect, or another doubt; inactive means no such curve, though single readings can be large; an effect the other way counts as inactive or inconclusive. Potency means the concentration at half of the fitted maximal effect.

SMILES | mIDH1 inhibitor | TrxR1 substrate | A549 tox | TrxR1 inh | Mito fusion yeast | Nrf2 inh
Cc1c(CNC2CCCCCC2)c(C(=O)O)c(C)n1Cc1c(F)cccc1Cl | 0% | -2% | 4% | 9% | nt | 5%
CCOC(=O)c1ccc(N2C(=O)c3n[nH]c(C)c3C2c2ccc(C(C)C)cc2)cc1 (stereo not drawn) | -9% | 0% | -1% | 16% | nt | 9%
CCc1cccc(N=c2c([N+](=O)[O-])nn(-c3ccc(Cl)cc3)n2O)c1 | 10% | 1% | -6% | 5% | 18µM* | -2%
Cc1ccc(NC(=O)CCNS(=O)(=O)c2ccc3c(c2)CCC(=O)N3)cc1C | 5% | -8% | -6% | -24% | 4% | -4%
COc1ccc2nc(Sc3c([N+](=O)[O-])nc(C)n3Cc3ccccc3)[nH]c2c1 | 5% | -12% | ? | 7.1µM* | -4% | 13µM*
Cc1ccc(C(CC(=O)N2CCOCC2)c2ccco2)cc1 (stereo not drawn) | 4% | 2% | -1% | 45µM* | -1% | ?
Cc1cccc(NC(=O)C2CCN(S(=O)(=O)c3cccc4nsnc34)CC2)c1 | 1% | -1% | 1% | 3% | 11% | ?
O=C(Nc1cccc(S(=O)(=O)Nc2ccccc2Cl)c1)c1ccc(Cl)nc1 | 1% | -3% | -15% | 0% | -4% | 5.2µM*
COc1ccccc1NC(=O)C(Cc1ccccc1)NS(=O)(=O)c1ccc2c(c1)CCN2C(C)=O (stereo not drawn) | 26% | 3% | 6% | 24% | nt | -23%
CC(=O)C1(C)CCC2C3C=C(C)C4=CC(=O)CCC4(C)C3CCC21C (stereo not drawn) | ? | 10%[57.1 µM] | -5% | 10%[11.4 µM] | nt | ?
COc1cc(/C=N\Nc2nc3ccccc3[nH]2)cc(OC)c1OC | 2% | -15% | 14% | 17%[57.1 µM] | -6% | 5.8µM*
Cc1ccc(-n2cc(-c3ccccc3)c3c(N4CCOCC4)ncnc32)cc1 | 10% | 9%[57.1 µM] | -20% | 20%[57.1 µM] | 5% | 23µM*
O=C(N/N=C/c1ccc(N2CCOCC2)o1)c1cccc([N+](=O)[O-])c1 | 8% | -11% | -16% | 3.2µM* | -18% | -3%
COc1ccc(Nc2ncnc3c2cnn3-c2ccc(C)cc2)cc1Cl | 11% | 2%[57.1 µM] | -7% | -2%[57.1 µM] | nt | nt
Cn1c(=O)c2c(nc(NCc3ccco3)n2CCc2ccccc2)n(C)c1=O | 1% | 6% | -15% | -6% | 1% | 21µM*
CN(Cc1ccccc1)/[N+]([O-])=N/Oc1ccc([N+](=O)[O-])cc1[N+](=O)[O-] | nt | -4% | nt | 2.8µM* | nt | nt
Cc1sc(NC(=O)Cc2ccc3c(c2)OCO3)nc1-c1ccc2c(c1)CCN2C(=O)c1cccc(F)c1 | 1% | -12% | 11% | -10% | -1% | 7.3µM*
CNC(=O)c1c(NC(=O)c2ccc(S(=O)(=O)N3CCCCC3)cc2)sc2c1CCC2 | 1% | 1%[57.1 µM] | 0% | 13%[57.1 µM] | nt | nt
Cc1cc(C(=O)N/N=C/c2c(C)nn(-c3ccccc3)c2C)n[nH]1 | 12% | -11% | 1% | -19% | 0% | -1%
Cc1ccnc2cc(Cl)cc(Cl)c12 | nt | -5% | nt | -2% | nt | nt
Cc1cccc(N2CCN(C(=O)CNC(=O)c3cccc([N+](=O)[O-])c3)CC2)c1C | 5% | -5% | -3% | 8% | -5% | 23µM*
CCCSc1ncc(Cl)c(C(=O)Nc2ccc(S(=O)(=O)N(C)c3ccccc3)cc2)n1 | nt | 7% | -8% | 8% | nt | -28%
COc1ccc(-c2nc3ccccc3c(=O)n2Cc2ccccc2)cc1CNc1ccc(NC(C)=O)cc1 | nt | nt | -9% | nt | nt | -9%
CCc1ccccc1NC(=O)C1CCN(S(=O)(=O)c2cn(C)cn2)CC1 | -9% | -3%[57.1 µM] | 2% | 1%[57.1 µM] | nt | nt
O=S(=O)(Nc1ccc(Cc2ccncc2)cc1)c1ccc(Br)cc1 | -2% | 4%[57.1 µM] | -13% | 8%[57.1 µM] | 5% | ?
SMILES | mIDH1 inhibitor | TrxR1 substrate | A549 tox | TrxR1 inh | Mito fusion yeast | Nrf2 inh
COc1cc2nc(CN3CCN(S(=O)(=O)c4ccc(Cl)cc4)CC3)[nH]c(=O)c2cc1OC | -5% | -6% | -9% | 0% | -1% | 23µM*
O=C(CSc1nnc(CNC(=O)c2cccc(F)c2)n1-c1ccccc1)Nc1ccccc1F | 20% | 3% | -2% | 24% | nt | 4%
Cc1ccc(NC2=C/C(=N\S(=O)(=O)c3cccs3)c3ccccc3C2=O)c(C)c1 | 10% | -9% | 18µM* | -17% | -17% | ?
Nc1ccc(C(=O)C(=O)c2ccc(N)cc2)cc1 | 6% | -6%[57.1 µM] | 4% | -5%[57.1 µM] | 10% | 11%
O=C(COc1ccc(Br)cc1Cl)Nc1ncn[nH]1 | 2% | 6%[11.4 µM] | 0% | 6% | nt | -27%
CC(C)(C)C(=O)N1CCC[C@H]1C(O)(c1ccccc1)c1ccccc1 | 6% | 4% | 16% | 16% | 35µM* | -14%
CCCS(=O)(=O)c1nnnn1-c1cccc(OC)c1 | 3% | 10% | ? | 3.5µM* | -26% | ?
Cc1cccc(N(Cc2cc3ccc(C)cc3[nH]c2=O)C(=O)c2ccco2)c1 | -9% | 3% | 14% | 35µM* | 10% | 6%
COC(=O)CCC(=O)OC1(C)C(=O)C2=COC(c3ccc(OC)cc3)=CC2=C(Br)C1=O (stereo not drawn) | 9% | -7% | -1% | 14µM* | 3% | 23%
O=S1(=O)N=C(Oc2cccc(C(F)(F)F)c2)c2ccccc21 | nt | nt | 2% | nt | nt | 5%
COc1cccc(C2C(C(=O)Nc3nc4ccccc4s3)=C(C)NC3=C2C(=O)CC(C)(C)C3)c1OC (stereo not drawn) | 1% | 536% | -15% | -17% | 6% | 16µM*
CCOC(=O)c1sc2nc(CSc3ccccc3)nc(N3CCC(C(N)=O)CC3)c2c1C | -8% | 3%[57.1 µM] | 4% | 20%[57.1 µM] | 0% | 21µM*
COc1ccc(CCNC(=O)Cn2c(=O)c3cccn3c3ccccc32)cc1OC | 16% | 1% | -17% | 10% | nt | ?
COc1ccc(NC(=O)c2sc3nc[nH]c(=O)c3c2C)cc1Cl | 30% | 0%[57.1 µM] | -3% | 16%[57.1 µM] | nt | nt
O=C(Nc1ccc(S(=O)(=O)N2CCCC2)cc1)c1ccc(Cl)nc1 | -12% | -7% | 1% | 6% | -4% | ?
COc1ccc(C2CC(=O)c3cc(-c4nc(-c5ccc(Cl)cc5)c(C)s4)c(=O)[nH]c3C2)cc1 (stereo not drawn) | -13% | 11% | 8% | 25% | nt | 13%
CC1CN(S(=O)(=O)c2cc(C(=O)N(CCc3ccccc3)Cc3ccccc3)ccc2Cl)CC(C)O1 (stereo not drawn) | 2% | -5%[57.1 µM] | -12% | 6% | 18% | 7.3µM*
COc1ccc(/C=N/Nc2nc3ccccc3[nH]2)cc1OC | 5% | -15% | 8% | -17% | 0% | 23%
CCc1cc(Cn2nc(-c3ccccc3)cc2C(=O)NCc2cccs2)on1 | 8% | -9% | -24% | 7% | 13µM* | ?
